Measured values: ChEMBL document CHEMBL4513216, “Probing the Open Global Health Chemical Diversity Library for Multistage-Active Starting Points for Next-Generation Antimalarials” (ACS Infect Dis, 2020)
The campaign covered roughly 68,000 compounds. About 2,700 (4%) showed an effect of 50% or more. The list comes from a sample in which strong results are over-represented; it also holds similar structures and randomly drawn compounds.

system: Plasmodium berghei; experiment: Screen against P. berghei liver stage (PbLuc), transformed with Luciferase, at 2uM; assay type: functional, HepG2; settings: tested at 2 uM

Point of comparison: `O=C(NC[C@H]1OC[C@@H]2CN(Cc3ccco3)CC[C@@H]21)c1cccnc1`, INHIBITION -36.8%. Against it:
- Cn1ccnc1CN(Cc1ccccn1)Cc1ccccc1Cl — higher, -8.33%
- CN(Cc1ccc(Cl)s1)C(=O)NCCC(=O)N1CCCCCC1 — higher, -12.84%
- Cc1c(C(=O)NC2=NCCS2)cnn1-c1ccc(Br)cc1 — higher, -23.27%
- Cc1cc(C)nc(NC2CCOC3(CCCC3)C2)n1 (stereo not given) — higher, 10.23%
- Cc1nsc(NC2CCOC3(CCCC3)C2)n1 (stereo not given) — higher, 62%
- Cc1nsc(NC2CCOC3(CCCCC3)C2)n1 (stereo not given) — higher, 62%
- NC(=O)c1ccc(NC2CCOC3(CCCC3)C2)nn1 (stereo not given) — higher, -0.45%
- CCc1nsc(NC2CCOC3(CCCC3)C2)n1 (stereo not given) — higher, -9.6%
- CC(C)c1nsc(NC2CCOC3(CCCC3)C2)n1 (stereo not given) — higher, 30.06%
- Cc1nn(C)c(Cl)c1CNCc1ccc(OCC(N)=O)cc1 — higher, -5.1%
- COc1ccccc1CN1C[C@@H]2COC[C@]2(COCc2ccncc2)C1 — higher, 38.11%
- Cc1cnc(N2CCc3ncnc(N4CCN(C)CC4)c3CC2)nc1 — higher, 17.57%
- Cc1cnn(CC2CCCCN2Cc2ncc(C(C)(C)C)o2)c1 (stereo not given) — higher, 30.91%
- CC(C)(C)c1cnc(CN2CCC[C@H]2CO)o1 — higher, 56.72%
- Cc1cc(C)n(CC2CCCN2Cc2ncc(C(C)(C)C)o2)n1 (stereo not given) — higher, -11.91%
- CC(C)(C)c1cnc(CN2CCCCC2Cn2cccn2)o1 (stereo not given) — higher, -23.94%
- CC(C)(C)c1cnc(CN2CCCC2Cn2cccn2)o1 (stereo not given) — lower, -50.72%
- CCC1CCCCN1Cc1ncc(C(C)(C)C)o1 (stereo not given) — higher, 70.27%
- O=S(=O)(NCC1(O)CCOCC1)c1c(F)cccc1F — higher, 43.15%
- CCc1cnc(N2CCc3ncnc(N4CCN(C)CC4)c3CC2)nc1 — lower, -64.85%
- NC(=O)N1CC(OCc2cccc3ccccc23)C1 — higher, 5.98%
- Cc1cc(C)c2ncn(CCOCCO)c(=O)c2c1 — higher, 24.55%
- O=C(NCc1n[nH]c2c1CCCCC2)c1cnn2c1CCCC2 — higher, -23.38%
- CCc1nc(CN2CCCN(C(=O)COCC3CC3)CC2)cs1 — higher, 3.9%
- Cn1cc(C(O)CNC(=O)c2cc(Br)ccc2Cl)cn1 (stereo not given) — higher, 20.29%
- CCC(CC)NC(=O)c1ccc2nnc(C3CCN(C(C)=O)C3)n2c1 (stereo not given) — higher, 30.75%
- O=C1CCC2(CCCN(C(=O)Cc3ccccn3)C2)N1 (stereo not given) — higher, 29.85%
- O=C1CCC2(CCCN(C(=O)Cc3cccnc3)C2)N1 (stereo not given) — higher, 29.3%
- O=C1CCC2(CCCN(C(=O)Cc3ccccc3)C2)N1 (stereo not given) — higher, 60.05%
- CS(=O)(=O)N1CCN(C(=O)c2cncs2)CC(C(N)=O)C1 (stereo not given) — higher, -33.32%
- CNC(=O)[C@@H](c1ccccc1OC)N1CCC[C@H]1C(=O)NC(C)(C)C — higher, -1.63%
- CNC(=O)[C@@H](c1ccccc1OC)N1CCC[C@H]1C(=O)N1CC[C@@H](O)C1 — higher, 50.91%
- CNC(=O)[C@@H](c1ccccc1OC)N1CCC[C@H]1C(=O)N1CCC1 — higher, -20.89%
- O=C(NCc1cc[nH]n1)NC1CCCN(c2ncccn2)C1 (stereo not given) — higher, 12.8%
- Cn1cccc1CN1CCC2(CCCN(C(=O)c3cccnc3)C2)CC1 — higher, 61.08%
- Cn1cccc1CN1CCC2(CCCN(C(=O)Cc3cccnc3)C2)C1 (stereo not given) — higher, -4.92%
- Cn1cccc1CN1CCC2(CCCN(C(=O)c3cnccn3)C2)C1 (stereo not given) — higher, -30.12%
- Cc1noc(CCCC(=O)NC(C)c2cccnc2)n1 (stereo not given) — higher, -19.76%
- N#CCCN(C(=O)CN1CCCC1c1ccsc1)c1ccccc1F (stereo not given) — higher, 73.05%
- N#CCCN(C(=O)CN1CCCC1c1cccs1)c1ccccc1F (stereo not given) — higher, -13.06%
- N#CCCN(C(=O)CN1CCCC1c1ccsc1)c1ccccc1 (stereo not given) — lower, -37.2%
- CC(C)c1nnc2n1CCN(C(=O)c1cc3cc(F)ccc3[nH]1)C2 — higher, 31.57%
- CC(C)CC(=O)N1CCCC1c1cc(CO)[nH]n1 (stereo not given) — higher, 31.92%
- CN(Cc1cccnc1)C[C@@H]1OC[C@H]2CN(Cc3ccoc3)CC[C@H]21 — higher, 55.7%
- CN(C)C[C@@H]1OC[C@H]2CN(Cc3ccoc3)CC[C@H]21 — higher, 0.13%
- CN(Cc1ccco1)C[C@@H]1OC[C@H]2CN(Cc3nccs3)CC[C@H]21 — higher, 59.03%
- Cn1cc(C(=O)NC[C@@H]2OC[C@H]3CN(Cc4ccco4)CC[C@H]32)cn1 — higher, -33.95%
- CN(Cc1ccco1)C[C@H]1OC[C@@H]2CCN(Cc3nccs3)C[C@@H]21 — higher, -13.27%
- CN(Cc1ccco1)C[C@H]1OC[C@@H]2CCN(Cc3ccsc3)C[C@@H]21 — higher, 22.89%
- O=C(NC[C@H]1OC[C@@H]2CN(Cc3ccco3)CC[C@@H]21)c1cscn1 — higher, 66.46%
- Cc1ccc(CN2CC[C@H]3CO[C@H](CN(C)Cc4ccco4)[C@H]3C2)s1 — higher, 59.03%
- CN(Cc1ccco1)C[C@H]1OC[C@@H]2CCN(Cc3cccs3)C[C@@H]21 — higher, -2.83%
- CN(Cc1ccco1)C[C@H]1OC[C@@H]2CCN(Cc3ccccn3)C[C@@H]21 — higher, -1.63%
- CN(Cc1cccnc1)C[C@@H]1OC[C@H]2CN(Cc3ccco3)CC[C@H]21 — higher, 10.53%
- O=C(N[C@@H]1CN(Cc2ccc3[nH]ccc3c2)C[C@H]1O)c1cscn1 — higher, -0.83%
- Cc1nn(C)c(C)c1CC(=O)N1CCC(N(C)c2cccnn2)CC1 — lower, -48.87%
- COc1ccc(C2=CCN(C(=O)C3CCS(=O)(=O)C3)CC2)cc1 (stereo not given) — higher, -7.13%
- Cc1ccccc1CN1CCC(NCC2CNc3ccnn3C2)CC1 (stereo not given) — higher, -4.7%
- N#Cc1ccccc1CN1C[C@H]2CC[C@@H](C1)N(CC1CCC1)C2=O — lower, -39.43%
- COc1ncccc1C(=O)NCCn1cnc(C)cc1=O — higher, -7.16%
- CCn1ccc(NS(=O)(=O)c2cccc(COC)c2)n1 — lower, -85.71%
- COC(=O)Cn1ccc(NS(=O)(=O)c2ccc3c(c2)CCC3)n1 — higher, 53.98%
- O=S(=O)(NCCCn1cccn1)c1ccc2c(c1)CCC2 — higher, 42.26%
- O=S(=O)(NCCCn1cncn1)c1ccc2c(c1)OCCCO2 — lower, -56.09%
- O=S(=O)(NCCCn1cncn1)c1ccc2c(c1)CCC2 — higher, 54.99%
- O=S(=O)(NCCCn1cncn1)c1ccc2c(c1)CCO2 — higher, -9.13%
- O=S(=O)(NCCCn1cncn1)c1ccc2c(c1)OCCO2 — higher, 65.71%
- O=S(=O)(NCCCn1cncn1)c1ccc2c(c1)CCCC2 — higher, -5.74%
- CCc1ccc(S(=O)(=O)Nc2ccn(CC(=O)OC)n2)cc1 — higher, 11.9%
